# Compound activity (PubChem BioAssay)
# Spn MK inh: S. pneumoniae MK inhibitors, primary screen, biochemical, PK/LDH-coupled NADH absorbance | purified MK, PK/LDH-coupled NADH absorbance 340 nm | inhibition, % at 10 µM | 65,000 compounds, 0.48% hits;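 active = ranked among the strongest by inhibition in the single 10 µM screen, a fixed top-ranked set picked for dose follow-up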
# Fluor 339 460: intrinsic fluorescence of library compounds, ex339/em460 – biochemical, MLSMR library, data from DPM-DC assay, artefact control, profiling panel | 65,000 compounds, 5.5% hits | compound autofluorescence, ex339/em460 nm, NADH buffer; stronger effect = higher value; 1 = no-compound wells, NADH background | fluorescence fold increase at 10 µM;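 active = at 10 µM, mean starting fluorescence two-fold or more over control wells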;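 note: signal is the first read of a kinetic run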
# PMK inhibit: S. pneumoniae PMK inhibitors, primary screen, biochemical, mevalonate pathway, pilot trial included; inhibition, % at 10 µM; phosphomevalonate kinase (Streptococcus pneumoniae D39); 65,000 compounds, 0.49% hits; purified PMK, PK/LDH-coupled NADH absorbance 340 nm;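 active = top-ranked compounds by inhibition in the single 10 µM screen, taking a fixed number of the strongest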
# NADH enzymes: inhibitors of PK/LDH coupling enzymes, profiling panel, artefact control, biochemical, MLSMR library. coupled PK/LDH NADH assays, four targets. IC50, µM (top dose mostly 10 µM). 65,000 compounds, 0.02% hits. AID 774, 2007;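 active = single-dose screening hits from any of four coupled enzyme assays that gave an IC50 when retested across doses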;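 note: the DPM-DC format reads NADH fluorescence rather than 340 nm absorbance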
# DPM-DC inhibit: S. pneumoniae DPM-DC inhibitors, primary screen, biochemical, PK/LDH-coupled NADH fluorescence; diphosphomevalonate decarboxylase (Streptococcus pneumoniae D39); purified DPM-DC; calls only at 10 µM; 65,000 compounds, 0.49% hits; AID 556, 2006;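 active = the 320 compounds with the highest percent inhibition in the single-dose primary screen, excluding strongly autofluorescent ones, cut at about 32% in these data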;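 note: kinetic rate of NADH fluorescence loss reporting ADP formed by the decarboxylase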
# A340 absorber: compound light absorbance at 340 nm, profiling panel, artefact control, biochemical, MLSMR library, data from PS, PMK, MK assays; compound absorbance at 340 nm, fold over control; fold change at 10 µM; 65,000 tested, under 10 active; AID 708, 2007;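 active = at 10 µM dose, initial 340 nm absorbance at least 2 fold that of control wells; inactive = change under 2 fold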;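 note: initial absorbance extrapolated from kinetic A340 decline of NADH oxidation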
# Numbers stand for hits; n = inactive; x = no result given; + = active, no number; [ ] = remark or other dose. Sampled rows, rich in hits. Any-hit rate of the full collection: about 6.3%.
SMILES,Spn MK inh,Fluor 339 460,PMK inhibit,NADH enzymes,DPM-DC inhibit,A340 absorber
CCOC(=O)C1=CN(C)C=C(C(=O)OCC)C1c1ccsc1,n,4.8,n,n,x,n
CC1(C)CC(=O)c2cc(OCC(=O)N3CCN(c4ccccc4F)CC3)ccc2O1,n,2.58,26.0,n,+[may fluoresce],n
Cc1nc(Nc2nc(=O)c3ccccc3n2C)nc2c(C)cccc12,n,n,n,n,n,n
CC1CCN(S(=O)(=O)c2ccc(NC(=O)CN3CCN(C)CC3)cc2)CC1,48,n,n,n,n,n
CCCCn1c2nc3ccccc3nc2c2c(=O)n(CC(C)C)cnc21,n,n,n,n,x,n
CC1=C(C(=O)OC(C)C)C(c2c(O)ccc3ccccc23)NC(=O)N1 (stereo not given),n,n,n,n,n,n
Cc1cc2n(n1)C(c1ccccc1)Nc1ccccc1-2 (stereo not given),n,2.01,n,n,n,n
CCOC(=O)CSCc1nc(-c2ccc(Cl)cc2)oc1C,n,n,n,n,n,n
CSc1cccc(NC(=O)CN(C)S(=O)(=O)c2ccc(C)cc2)c1,n,n,n,n,n,n
CC(C)Cn1c(N)c(S(=O)(=O)c2cccs2)c2nc3ccccc3nc21,n,3.9,n,n,x,n
O=C1c2ccccc2S(=O)(=O)N1CCOc1ccccc1,n,n,n,n,n,n
CC1Cn2c(nnc2-c2ccccc2O)S1 (stereo not given),n,n,n,n,n,n
Cc1cc(NC(=O)c2cnc3ccccn3c2=O)no1,n,3.7,n,n,n,n
Cc1ccc2cccc(SCC(=O)N3CCOCC3)c2n1,n,2.48,n,n,x,n
CCOc1cc(S(=O)(=O)N2CCC(Cc3ccccc3)CC2)c(OCC)cc1-n1cnnn1,n,n,n,n,n,n
N#Cc1nc(-c2ccccc2Cl)oc1N1CCOCC1,n,2.05,n,n,x,n
COc1cccc(C2/C(=C(/O)c3cnn(-c4ccccc4)c3C)C(=O)C(=O)N2CCN(C)C)c1 (stereo not given),n,n,n,n,n,n
O=C1NC(c2ccccn2)Nc2sc3c(c21)CCC3 (stereo not given),n,n,n,n,n,n
CC(C)NC(=O)Cn1cc(C#N)c2cc(Br)ccc21,n,n,n,n,n,n
CC(NC(=O)Nc1ccccc1O)(C(F)(F)F)C(F)(F)F,n,2.6,n,n,n,n
CCOC(=O)c1c(-c2ccccc2)oc2ccc(O)c(CN3CCOCC3)c12,n,n,n,n,n,n
CCOc1cc(C(=O)N2CCOCC2)ccc1OCc1ccccc1,n,n,n,n,n,n
CC(C)CCNc1nc2c(cc1C#N)COC(C)(C)C2,n,2.25,n,n,x,n
N#Cc1c(N)nc(-c2ccccc2)nc1-c1ccccc1,n,n,n,n,n,n
Nc1ccc(-c2nc3c(Cl)c(N)ccc3[nH]2)cc1,n,3.64,n,n,x,n
SMILES,Spn MK inh,Fluor 339 460,PMK inhibit,NADH enzymes,DPM-DC inhibit,A340 absorber
CCCCN1C(=O)c2ccc(C(=O)NC3=NCCS3)cc2C1=O,n,n,n,n,n,n
COc1cccc(Oc2c(C)oc3c(CN4CCOCC4)c(O)ccc3c2=O)c1,n,3.83,n,n,x,n
O=C(O)c1ccc(-c2ccc(O)c(F)c2)cc1,n,n,n,n,n,n
COc1ccc2c(c1)CCc1c(C(=O)N3CCCCCC3)noc1-2,n,n,n,n,n,n
CC(O)COc1ccc(/C(=N/O)c2ccccc2)cc1 (stereo not given),n,n,n,n,+,n
CCNC(=O)NC(=O)C(C)SCc1ccccc1C (stereo not given),n,n,n,n,n,n
CCOc1ccc2nc(NC(=O)C3CCN(c4cnccn4)CC3)sc2c1,n,2.61,n,n,n,n
O=c1oc2c(CN3CCOCC3)c(O)c(Cl)cc2c2c1CCCC2,n,3.8,n,n,x,n
Cc1c(C(=O)NC(C)CN2CCCCC2)oc2ccccc12 (stereo not given),n,n,n,n,n,n
CCOCCCn1c(=NC(=O)c2cccnc2)c(C(=O)OCC)cc2c(=O)n3ccccc3nc21,n,3.6,n,n,x,n
Cc1cc(C)c2c(=O)n(CC(=O)NCCCN3CCN(c4ccccc4F)CC3)sc2n1,n,n,n,n,+,n
CN1c2ccccc2-c2nc3ccccc3n2C1c1ccncc1 (stereo not given),n,n,n,n,n,n
COc1ccc(-c2cc(C(F)(F)F)nc(N3CCN(c4ccccc4)CC3)n2)cc1OC,n,n,n,n,n,n
CCCCC(=O)Nc1nn(CCC)c2nc3ccccc3cc12,n,n,n,n,n,n
CCO/C=C1\C(=O)N(c2ccccc2)C(=O)c2ccccc21,n,2.2,n,n,x,n
Cn1cccc1Cc1nnc(SCC(=O)Nc2ccc3c(c2)OCO3)n1-c1ccc(F)cc1,n,n,n,n,n,n
Cc1ccc(S(=O)(=O)c2c(N)n(Cc3ccco3)c3nc4ccccc4nc23)cc1,n,2.2,n,n,x,n
Cc1cc(C)n(C(=O)CNC(=O)CCc2ccccc2)n1,n,n,n,n,n,n
COc1cc2c(cc1OC)-c1cc(NC3CCCCCC3)nc(=O)n1CC2,n,3.3,n,n,x,n
CC1=C(C(=O)Nc2ccccc2)C(c2ccc(C)o2)n2c(s/c(=C\c3ccco3)c2=O)=N1 (stereo not given),n,n,n,n,n,n
N#Cc1c(NC(=O)COC(=O)C2CC3C=CC2C3)oc(-c2ccccc2)c1-c1ccccc1 (stereo not given),n,n,n,n,n,n
COc1ccc(C(C)=O)cc1COC(=O)c1cccc(N(C)C)c1,n,2.14,n,n,n,n
CC(C(=O)NC1CCCC1)N(Cc1ccco1)C(=O)c1snc(C(=O)NC2CCCC2)c1N (stereo not given),n,2.36,n,n,n,n
CN1/C(=N\O)c2cccc3cccc1c23,n,2.21,n,n,n,n
CCCOC(=O)Cc1n[nH]c(=O)[nH]c1=O,n,n,n,n,+,n
CC1SC(=NC(=O)c2ccco2)NC1=O (stereo not given),n,n,26.0,n,n,n
Cc1c(C(=O)Nc2ccc(C(=O)O)cc2)cnn1C,n,n,n,n,n,n
CCNc1nnc(-c2ccccc2OC)s1,n,2.06,n,n,x,n
CCC(C)NCC(=O)Nc1ccc(-c2nc3cc(NC(=O)CNC(C)CC)ccc3o2)cc1 (stereo not given),n,3.7,n,n,x,n
